HCV inhibitor = HCV inhibition; Huh7.5.1 HCVcc-Cre infection, luciferase reporter, 44 h; Potency, µM (top dose mostly 41.8 µM), without a hit: at the top dose activity change, negative = inhibition, hits mostly inhibitors; 340,000 tested, 3.4% active; active means well fitted inhibition curve with a large enough effect; inconclusive means small, poorly fitted or top-dose-only effect, or another doubt; inactive means no such curve, though single readings can be large or run the other way; further: potency means the concentration at half of the fitted maximal effect
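Seed cells (1,000/well) for 4 h; treat with compound and infect with HCVcc-Cre, moi about 0.5. Incubate 44 h, then detect luciferase activity.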
HCMV inh = blocks human cytomegalovirus replication; HFF cells, HCMV-luciferase reporter, 72 h; stronger effect = lower value; activity change, negative = inhibition, % at 57.5 µM; 410,000 tested, 4.5% active; AID 1259415; in the data active means activity change below about -60%; inconclusive means no clear call, values can overlap the other calls; inactive means above about -39%
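After 16 h attachment at 37C, HFF cells received test compound and HCMV-luciferase (1 PFU/cell); reporter luminescence read 72 h later, data normalized against buffer-only and known inhibitor Salinomycin.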
Lassa entry inh = blocks Lassa virus binding to or entry into cells. Lassa virus pseudotype entry inhibition, cell reporter. Potency, µM (series often up to 37.9 µM), for inactives: top-dose activity change, negative = inhibition, most hits filed as inhibitors. 300,000 tested, 1.2% active; calls by dose curve; tested in HEK293 cells; further: potency means the concentration at half of the fitted maximal effect; nearly all actives have a fitted effect of over 50% in size
FMDV antiviral = antivirals against foot and mouth disease virus | Potency, µM (series often up to 57.9 µM), for inactives: at the top dose activity change, negative = inhibition, hits mostly inhibitors | FMDV antiviral cell-based qHTS | 410,000 tested, 1.2% active | AID 1159524; calls by dose curve; tested in HEK293T cells; further: read-out not given here; potency means the concentration at half of the fitted maximal effect; nearly all actives have a fitted effect of over 45% in size
Marburg entry inh = blocks Marburg virus binding to or entry into cells. Potency, µM (top dose mostly 37.8 µM), for the others: at the top dose activity change, negative = inhibition, actives largely listed as inhibitors. 300,000 tested, 1.8% active. Marburg virus pseudotyped entry inhibition, cell reporter; calls by dose curve; tested in HEK293 cells; further: potency means the concentration at half of the fitted maximal effect
* = called active by the depositor; ? = inconclusive; / = no result shown; + = active, no number; ! = not confirmed by another sample; [ ] = remark or other dose. Most compounds without a hit are left out; they make up all but 7.9% or so of the library. On the % scale 0 is the no-effect control and ±100 the full control effect.

SMILES	HCV inhibitor	HCMV inh	Lassa entry inh	FMDV antiviral	Marburg entry inh
O=C(Nc1ccc(SC(F)F)cc1)c1ccc2nccnc2c1	3.55µM*	-77.7*	8.8%	/	?
Cc1ccccc1Nc1nc(N2CCOCC2)nc(N2CCOCC2)n1	-17.0%	+	-28.8%[46.1 µM]	-26.0%	6.31µM*
O=C(CSc1nnc(-c2cccnc2)o1)Nc1ccc(F)cc1	/	-76.1*	/	59.0%	/
COc1ccc(NC(=O)c2nc[nH]c2C(=O)N[C@@H](CC(C)C)C(=O)OC(C)(C)C)cc1	-25.0%	-78.3*	/	-24.2%	/
CCN1C(=NCCc2cccnc2)N[C@H](CCc2ccccc2)[C@H](C(=O)OC)[C@H]1C	/	/	/	/	-16.2%[14.2 µM]
Cc1ccc(Cl)cc1N1CCN(C(=O)c2ccccc2SCC(=O)N2CCCC2)CC1	11.2µM*	-13.0	/	?	/
COc1cc2nc(NCCc3ccccc3)n3nc(-c4cccnc4)nc3c2cc1OC	/	9.2	/	-8.8%	1.5%[46.1 µM]
Cc1ccc(CN2CCCn3nc(C(=O)NC(C)C)cc3C2=O)cc1	/	1.7	?	11.5%	/
CCCS(=O)(=O)N1CC(=O)N(c2ccccc2C)C(C)(C(=O)NC2CCCCC2)C1 (stereo not drawn)	/	0.0	-5.2%[46.1 µM]	10.2%	/
Cc1cc(C(=O)Nc2ccc(N3CCCCC3)cc2)no1	-10.9%	16.6	11.2µM*	-50.8%	?
Cn1c(=O)c2c(nc(N/N=C/c3ccc(OC(=O)c4ccco4)cc3)n2Cc2ccccc2)n(C)c1=O	?	71.6	10µM*	12.6µM*	?
O=C(CSc1nnc(-c2cccnc2)o1)Nc1ccc(Br)cc1	11.6%	-9.8	10.7%	-6.3%	1.8%[46.1 µM]
O=[S+]1([O-])N[C@@H]2Cc3ccccc3[C@@H]2Oc2cc(Br)ccc21	/	/	-3.2%[46.1 µM]	/	/
CCCCN(CC)CCCNC(=O)C1CCN(c2nc3ccc(CC)cc3s2)CC1	/	-98.0*	?	-3.3%	?
COc1cc(Cl)c(C)cc1NC(=O)c1nn(-c2ccc(C)cc2)c(=O)n(C)c1=O	/	4.7	4.2%[46.1 µM]	-14.2%	/
CCOc1cc(/C=N/NC(=O)Cc2ccc(C(F)(F)F)cc2[N+](=O)[O-])c(Br)cc1OC	?	-20.5	-16.7%	-23.5%	-7.8%[46.1 µM]
CC(C)(C)C1=CC(=Nc2ccccc2N)C=C(C(C)(C)C)C1=O	-22.4%	-7.3	-22.7%	?	?
CC1Sc2ccc(S(=O)(=O)CCC(=O)N3CCN(c4cccc(Cl)c4)CC3)cc2NC1=O (stereo not drawn)	?	-63.0*	/	25.1µM*	/
COc1ccccc1NC(=O)CSc1nc2ccccc2c(=O)n1CCC(=O)NC1CCCCC1	/	10.9	-0.2%[46.1 µM]	-12.7%	/
CSc1cccc(NC(=S)N(CCN(C)C)C(C)c2ccncc2)c1 (stereo not drawn)	?	?	/	43.5%	/
O=C(CCCOc1ccccc1)Nc1ccc(Cl)c(S(=O)(=O)N2CCOCC2)c1	7.08µM*	-73.4*	17.8µM*	28.2µM*	?
CC[C@@H](C)[C@@H](N)C1=N[C@H](C(=O)N[C@@H](CC(C)C)C(=O)N[C@@H](CCC(=O)O)C(=O)N[C@@H](C(=O)N[C@@H]2CCCCNC(=O)[C@@H](CC(N)=O)NC(=O)[C@@H](CC(=O)O)NC(=O)[C@@H](Cc3cnc[nH]3)NC(=O)[C@@H](Cc3ccccc3)NC(=O)[C@@H]([C@H](C)CC)NC(=O)[C@@H](CCCN)NC2=O)[C@@H](C)CC)CS1	/	/	/	-8.4%	/
CC1=CC[C@@H](COc2ccccc2)O[C@@]2(C1)C(=O)N(Cc1ccc(F)cc1)c1ccccc12	/	/	/	/	-2.3%[14.2 µM]
COC(=O)c1c(NC(=O)CN2CCC3(O)CCCCC3C2c2cc(OC)ccc2OC)sc(C)c1C (stereo not drawn)	?	-29.2	7.94µM*	?	14.6µM*
CC(=O)Nc1sc2c(c1C(c1ccc(Cl)cc1)N1CCOCC1)CCCC2 (stereo not drawn)	1.5%	-94.3*	?	?	?
SMILES	HCV inhibitor	HCMV inh	Lassa entry inh	FMDV antiviral	Marburg entry inh
CCC(=O)Nc1nc(CC(=O)Nc2ccccc2OC)cs1	2.2%	15.3	-1.1%	-20.4%	3.1%
CCCCc1nc2ccccc2c(=O)n1NC(=O)c1c(O)c2c(n(CC(C)C)c1=O)CCCC2	-2.1%	-79.1*	20.2%	-24.6%	16.1%
CCCOc1ccccc1C(=O)N1CCCCC1CCN1CCCCC1 (stereo not drawn)	/	-69.6*	5.7%[46.1 µM]	3.3%	?
Cc1cccc(C)c1NC(=O)c1ccc2nc(CCc3ccccc3)oc2c1	/	-3.0	?	?	/
CCn1c(SCC(=O)Nc2nc(-c3ccc(C)cc3)cs2)nnc1-c1ccccc1	7.94µM*	-72.0*	?	12.6µM*	?
O=[N+]([O-])c1cc(CN2CCOCC2)c2cccnc2c1O	0.1%	/	-28.8%	-6.7%	-20.8%[46.1 µM]
S=C(NCc1ccncc1)Nc1cccc(Cl)c1	6.6%	-16.7	-10.5%	10.8%	?
CC(=O)c1cccc(NC(=O)c2sc(-n3nc(C)c(Cc4ccccc4)c3C)nc2C)c1	/	-61.3*	6.2%[46.1 µM]	?	-19.6%[46.1 µM]
COc1cccc(-c2ncn(CCc3ccccc3OC)c2CC(C)C)c1	/	-88.0*	/	/	/
OC1(c2cccc(C(F)(F)F)c2)CCN(c2ncnc3c2[nH]c2ccc(F)cc23)CC1	0.708µM*	-87.2*	14.1µM*	?	3.98µM*
Cc1cc(Nc2cccc(C(F)(F)F)c2)nc2ccc(NC(=O)c3cncc(Br)c3)cc12	/	?	-19.1%[46.1 µM]	31.6µM*	/
Cc1ccc(/C=C2\C(=O)NC(=S)N(c3ccc(F)cc3)C2=O)o1	6.4%	-10.1	/	31.6µM*	/
O=c1cc(N2CCOCC2)c2ccccc2o1	16.3%	15.1	-1.7%	/	0.8%
O=C(Nc1ccc(Cl)c(S(=O)(=O)N2CCOCC2)c1)c1ccc(Cl)nc1	11.2µM*	?	?	17.8µM*	?
O=S1(=O)CCOC[C@H](Cc2ccccc2)N1Cc1cccc(C(F)(F)F)c1	?	-12.4	/	0.0%	/
O=C(CN1C(=O)c2ccccc2S1(=O)=O)c1ccc2c(c1)OCCCO2	17.6%	-95.8*	?	3.16µM*	?
Cc1ccc(S(=O)(=O)NC(C)(C)CSc2nnc(Nc3ccccc3)s2)cc1	17.8µM*	-24.6	?	?	?
Cc1oc(-c2ccccc2F)nc1CSCC(=O)N1CCN(c2ccccc2)CC1	/	?	-13.1%[46.1 µM]	?	-26.9%[46.1 µM]
CSC[C@@H]1NC(=S)N(c2ccc(C)cc2)C1=O	31.6%	0.0	7.5%	11.2µM*	-24.6%
COc1ccc(OCc2cc(C(=O)N(Cc3nccn3C)C(C)C)no2)c2ccccc12	?	93.3	/	23.6%	/
O=C(NN=Cc1ccc(N(CCCl)CCCl)cc1)C(=O)c1c[nH]c2ccccc12	?	-20.6	6.31µM*	1.5%	4.47µM*
CCOC(=O)N1CCC(NC(=O)c2cc(C(=O)Nc3cccc(C(F)(F)F)c3)ccc2CO)CC1	12.6µM*	?	/	?	/
Cc1cccc(Cn2c(SCC(=O)Nc3ccccc3)nc3c2c(=O)[nH]c(=O)n3C)c1	25.1µM*	23.2	/	-24.2%	/
CN1CCC(Nc2nc(Br)cnc2N)CC1	/	9.7	/	/	/

Source: PubChem (National Center for Advancing Translational Sciences (NCATS))
